Source: PubChem BioAssay
The list is not random: actives were taken first. Their share in the collection is about 4.2%.
S1P4 antagonist – antagonists of human S1P4 receptor; S1P4-expressing cells, antagonist mode, reporter read-out; inhibition, % at 4.98 µM; 220,000 tested, 0.26% active; AID 1510; in the data active = inhibition above about 29%
Target sequence (O95977 whole entry, looked up): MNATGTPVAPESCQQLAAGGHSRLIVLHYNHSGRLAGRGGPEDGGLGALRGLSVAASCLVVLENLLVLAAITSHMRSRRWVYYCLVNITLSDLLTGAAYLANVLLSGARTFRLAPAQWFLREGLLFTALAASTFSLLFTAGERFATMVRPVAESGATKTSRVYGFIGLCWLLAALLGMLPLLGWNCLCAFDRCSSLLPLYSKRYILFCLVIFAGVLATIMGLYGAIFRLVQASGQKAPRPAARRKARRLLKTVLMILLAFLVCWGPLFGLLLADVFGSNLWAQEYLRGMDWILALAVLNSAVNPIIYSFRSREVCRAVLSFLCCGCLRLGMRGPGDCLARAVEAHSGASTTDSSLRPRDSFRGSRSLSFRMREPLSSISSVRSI
S1P4 ag – activates the human S1P4 receptor | O95977 | 220,000 tested, 0.35% active | S1P4-expressing cell line, agonist reporter assay | activation, % at 4.98 µM | AID 1509; in the data active = activation above about 11%
CHOP inhibitor – CHOP inhibition in unfolded protein response; CHO-K1 CHOP-promoter luciferase, tunicamycin-induced, 15-18 h; inhibition, % at 10 µM; 220,000 tested, 3.8% active; AID 2732;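 active = compounds that reduced the stress-induced luciferase reporter signal by more than about 70% of percent inhibition, limit read from the data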
Hsp70 act – transcriptional activators of Hsp70; AID 1203; activation, % at 10 µM; HeLa Hsp70 promoter luciferase reporter, luminescence; scaled: vehicle 0, proteasome-inhibitor control 100%; 200,000 tested, 0.04% active;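 active = activation above the mean across all tested compounds plus 3 SD, cutoff set per campaign, cut at about 5.5% in these data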
S1P4 ag conf – human S1P4 agonism, confirmation; AID 1523; 740 tested, 7% active; S1P4 agonist cell-based reporter assay; shares compounds with S1P4 ag; activation, % at 4.98 µM; in the data active = activation above about 12%
S1P1 agonist – counter-screen for S1P4 agonists: agonists of human S1P1; AID 1563; 740 tested, 4% active; S1P1 agonist cell-based assay, activation; shares compounds with S1P4 ag; activation, % at 4.98 µM; in the data active = activation above about 21%
S1P4 antag cf – confirmation of human S1P4 receptor antagonists. shares compounds with S1P4 antagonist. S1P4-expressing cell line, antagonist mode, reporter read-out. inhibition, % at 4.98 µM. 520 tested, 71% active; in the data active = inhibition above about 30%
S1P1 antag – counter-screen for S1P4 antagonists: antagonists of human S1P1; shares compounds with S1P4 antagonist; cell-based S1P1 antagonist counterscreen, inhibition; inhibition, % at 4.98 µM; 520 tested, 37% active; AID 1564; in the data active = inhibition above about 40%;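 also: receptor stimulated with S1P near its EC80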
CHOP confirm – confirmation of CHOP induction inhibitors. shares compounds with CHOP inhibitor. CHO-CHOP promoter luciferase reporter, tunicamycin-induced, luminescence. inhibition, % at 10 µM. 2,100 tested, 45% active. AID 504437;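 active = mean of three repeat readings of reporter signal inhibition above a set limit, cut at about 70% in these data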
Hits are given with their value; 0 = inactive; - = not tested or not shown.

SMILES	S1P4 antagonist	S1P4 ag	CHOP inhibitor	Hsp70 act	CHOP confirm	others
Cc1nc2cc(-c3cccc(F)c3)nn2c(C)c1CCC(=O)N1CCC2(CC1)OCCO2	0	0	0	0	-
Cn1cc(C=C(C#N)C#N)c2ccccc21	0	0	0	0	-
CCOC(=O)C(NC(=O)CC)(Nc1ccc(C(O)(C(=O)OCC)C(F)(F)F)cc1C)C(F)(F)F (centres undefined)	0	0	0	0	-
CCC1(OC(=O)CN)C(=O)OCc2c1cc1n(c2=O)Cc2cc3ccccc3nc2-1 (centres undefined)	92	0	0	-	-	S1P4 antag cf=64;S1P1 antag=0
CC(C)n1c(O)c(C2c3cc(Cl)ccc3Oc3[nH]c(=O)n(C(C)C)c(=O)c32)c(=O)[nH]c1=O (centres undefined)	35	0	107	-	0
COc1cc(/C=C(/C)[N+](=O)[O-])ccc1OCc1ccccc1Cl	54	0	106	0	-	S1P4 antag cf=120;S1P1 antag=148
COC(=O)C(O)(c1ccc(NC(=S)NC(=O)c2ccc(Cl)cc2Cl)c(C)c1)C(F)(F)F (centres undefined)	0	0	98	0	106
Cc1ccc(/C=C2\C(=O)NC(=O)N(CC3CCCO3)C2=O)s1 (centres undefined)	0	0	0	-	-
O=C1NC(=O)N(Cc2ccco2)C(=O)/C1=C/c1ccc(-c2cccc([N+](=O)[O-])c2)o1	0	0	98	0	0
COc1ccc(CN2C(=O)NC(=O)/C(=C\c3ccco3)C2=O)cc1	0	0	105	0	0
COc1ccc(N2C(=O)/C(=C/C=C/c3ccccc3[N+](=O)[O-])C(=O)NC2=S)cc1	0	0	0	0	-
CCN1/C(=C\C=C\C2=[N+](CC)c3ccccc3C2(C)C)C(C)(C)c2ccccc21	0	0	103	0	140
C=CCN1C(=O)/C(=C/c2ccc(N3CCOCC3)o2)C(=O)NC1=S	0	0	0	0	-
COc1ccc(N2C(=O)/C(=C/c3cccs3)C(=O)NC2=S)cc1	0	0	104	-	0
C/C1=C\[C@@H](C)C/C=C/[C@H]2[C@@H]3O[C@]3(C)[C@@H](C)[C@H]3[C@H](Cc4c[nH]c5ccccc45)NC(=O)[C@]32C(=O)/C=C/C(=O)[C@@H]1O	33	0	105	0	-	S1P4 antag cf=59;S1P1 antag=0
CN1CC=C(c2c[nH]c3ccccc23)CC1	0	0	0	0	-
OC(c1ccccc1)(c1ccccc1)C1CCNCC1	0	0	108	0	0
CCCCn1c(=O)c(C(=O)Nc2cnccn2)c(O)c2ccccc21	0	0	99	0	93
NC(N)=N/N=C/c1cn(-c2ccccc2)nc1-c1cccs1	0	0	106	0	98
COc1ccc(CCn2c(O)c(C=NCCCN(C)C)c(=O)[nH]c2=O)cc1OC	0	0	0	0	-
CCOC(=O)c1sc(/N=C/c2c(O)n(-c3ccccc3)c(=O)[nH]c2=O)c(C#N)c1C	0	13	0	0	-	S1P4 ag conf=0;S1P1 agonist=0
Cn1c2ccccc2c2cnn(CC(=O)N3CCC4(CC3)OCCO4)c(=O)c21	0	0	0	0	-
CC1=CC2/C=C(\C)CCC(O)C(O)/C=C/C(=O)C23C(=O)NC(CC(C)C)C3C1C (centres undefined)	64	0	105	0	125	S1P4 antag cf=114;S1P1 antag=0
Fc1ccc(CCNCc2cccc(Cl)c2)cc1	0	0	0	0	-
O=c1c2ccccc2nc(-c2ccoc2)n1-c1ccccc1	0	0	0	0	-
SMILES	S1P4 antagonist	S1P4 ag	CHOP inhibitor	Hsp70 act	CHOP confirm	others
Cc1cc(OCC(=O)OC(C)C)c2c3c(c(=O)oc2c1)CCCC3	0	0	0	0	-
CCOC(=O)c1nsnc1NCCCl	0	0	0	0	-
O=C(c1cccc(C(F)(F)F)c1)C1CCCN(Cc2ccccc2O)C1 (centres undefined)	0	0	0	0	-
CN(C)c1ccc(/C=C2/C(=O)NC(=O)N(Cc3ccco3)C2=O)cc1	0	0	0	0	-
O=c1c2ccccc2nc(-c2ccoc2)n1-c1ccccc1Cl	0	0	0	0	-
CCC(=O)N1CCN(CCN=Cc2c(O)n(C)c(=O)n(C)c2=O)CC1	0	0	0	0	-
CC(=NCC1CCCO1)c1c(O)n(Cc2ccccc2)c(=O)[nH]c1=O (centres undefined)	0	0	0	0	-
NC(=S)c1cn(C2OC(CO)C(O)C2O)c2ncnc(N)c12 (centres undefined)	100	0	105	-	-	S1P4 antag cf=112;S1P1 antag=94
COc1cc(C=C2C(=O)NC(=O)NC2=O)ccc1OCc1ccc([N+](=O)[O-])cc1	0	0	0	0	-
OC(c1ccccc1)(c1ccccc1)C1CN2CCC1CC2 (centres undefined)	0	0	0	0	-
Cc1ccc(/C=C2\C(=O)NC(=S)N(c3ccc(F)cc3)C2=O)s1	0	0	103	0	0
Cn1c(O)c(/C=N/c2ncccn2)c(=O)n(C)c1=O	0	0	0	0	-
CCCCCn1c(=O)c(C(=O)Nc2nc3ccccc3[nH]2)c(O)c2ccccc21	0	0	98	-	109
C[C@]12CCC3C(CC[C@H]4C[C@H](O)CC[C@]34C)C1CC[C@@H]2C(=O)CO (some centres undefined)	-	-	0	-	-
C=CCN1C(=O)NC(=O)/C(=C\c2ccc(-c3ccccc3[N+](=O)[O-])o2)C1=O	0	0	105	0	0
CCCCn1c(NC(=O)c2ccco2)c(C(=O)OCC)c2nc3ccccc3nc21	31	0	0	0	-	S1P4 antag cf=0;S1P1 antag=0
O=C1NC(=O)N(c2ccccc2)C(=O)/C1=C/c1ccc(Sc2ccccc2)o1	0	0	104	0	0
CC(=O)OC[C@]12CCC(C)=C[C@H]1O[C@@H]1[C@H](O)[C@@H](OC(C)=O)[C@@]2(C)[C@]12CO2	-	-	104	-	123
COc1ccc(-n2cnc3cc(C(=O)N4CCC5(CC4)OCCO5)ccc32)cc1	0	0	0	0	-
C=C(C=O)CC1CC(O)[C@]2(C)OC3CC4OC5C[C@]6(C)O[C@]7(C)CCC8OC9C[C@]%10(C)OC%11C(C)=CC(=O)OC%11CC%10OC9C[C@@H](C)C8OC7CC6O[C@]5(C)CC5OC5C4OC3CC2O1 (some centres undefined)	0	0	105	0	127
Cc1ccc(Cn2nnnc2CN2CCC(n3nnc4cc(C(F)(F)F)ccc43)CC2)cc1	0	0	0	0	-
CC(=O)c1c(O)n(-c2cccc(Cl)c2)c(=O)[nH]c1=O (tested in a mixture with another compound)	0	0	0	-	-
